Records with an inconclusive call do not appear. Unmarked numbers belong to inactive results. The call rests on the fitted dose curve.
Assay: p53 small molecule agonists, cell-based qHTS assay with human liver microsomes (AID 1963577);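 further: p53 response element beta-lactamase reporter cells with liver microsomes plus NADPH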
Conditions: HCT-116 p53RE-bla with human liver microsomes, ratio, 16 h; series mostly up to 66 µM; activation: at the top concentration
Text: National Center for Advancing Translational Sciences [NCATS]
Division of Preclinical Innovation [DPI]
U.S. Environmental Protection Agency [EPA]
National Institutes of Environmental Health Sciences [NIEHS]
National Toxicology Program [NTP]
U.S. Food and Drug Administration [FDA]
p53, a tumor suppressor protein, is activated following cellular insult, including DNA damage and other cellular stresses. The activation of p53 regulates cell fate by inducing DNA repair, cell cycle arrest, apoptosis, or cellular senescence. The activation of p53, therefore, is a good indicator of DNA damage and other cellular stresses. […] The activation of the reporter gene under culture conditions can be detected by fluorescence intensity.
Tox21 Assay Protocol Summary:
The p53RE-bla cells were dispensed at 4,000cells/3ul/well in 1536-well black-clear bottom plates. After the assay plates were incubated at 37 C, 5% CO2 incubator for 5 hours, 23 nL of compounds dissolved in DMSO, positive controls or DMSO only was transferred to the assay plate. Following compound addition, 3 uL of human liver microsomes (XenoTech, Kansas City, KS) at final concentration of 0.5 mg/mL and 1uL of Beta-Nicotinamide adenine dinucleotide 2-phosphate (NADPH) at final concentration of 0.5 mg/mL were transferred to the assay plate. The plates were incubated at 37 C for 16 hours. 1 uL of LiveBLAzer detection mixture was added to each well and the plates were incubated at room temperature in the dark for 2 h.
On the % scale 0 is the no-effect control and ±100 the full control effect.

SMILES	activation
CCN(CC)c1ccc(C(=C2C=CC(=[N+](CC)CC)C=C2)c2cc(S(=O)(=O)O)ccc2S(=O)(=O)[O-])cc1	-0.438% [at 30.3 µM]
CCc1cc(Cc2cc(CC)c(N)c(CC)c2)cc(CC)c1N	-12.8%
CN(C)c1ccc(C=O)cc1	-4.53%
Cc1cccc(Nc2ccccc2)c1	-7.63%
CC[C@H]1CC[C@H](NCc2cc3c(cc2OC)[C@H]2C[C@H]2C(=O)N3C)[C@H](c2ccccc2)N1	-6.8%
CCCC(=O)OCC	0.617%
C(=C\c1ccccc1)/CN1CCN(C(c2ccccc2)c2ccccc2)CC1	2.73% [at 30.3 µM]
Cc1ccc(O)c(C(=O)c2ccccc2)c1	2.15%
CCCCN1C(=O)[C@@H]([C@H](O)C2CCCCC2)NC(=O)C12CCN(Cc1ccc(Oc3ccc(C(=O)O)cc3)cc1)CC2	-12.1%
Cc1cccc(O)c1N	-7.35%
O=C(Nc1ncc([N+](=O)[O-])s1)c1cccs1	0.435% [at 30.3 µM]
CS(C)=O	-1.58%
COc1ccc(C(=O)/C(Br)=C\C(=O)O)cc1	-0.175%
CC(C)CCCCCCN	-1.04%
O=C(c1ccc(O)cc1)c1ccc(O)c(O)c1O	-6.16%
[Cl][Bi]([Cl])([c]1ccccc1)([c]1ccccc1)[c]1ccccc1	-6.62%
CC[C@H](C)COC(=O)/C=C/c1ccc(N=Cc2ccc(OC)cc2)cc1	-2.26%
CCc1ccc2c(c1)C(=O)c1ccccc1C2=O	1.2%
COCCOC[C@H](CC1(C(=O)NC2CCC(C(=O)O)CC2)CCCC1)C(=O)Oc1ccc2c(c1)CCC2 (stereo not given in full)	-5.04%
O=C1c2ccccc2C(=O)c2c(O)c(O)cc(O)c21	-6.54%

SMILES	activation
CC1=NN(c2cc(S(=O)(=O)O)ccc2Cl)C(=O)C1N=Nc1ccccc1 (stereo not given)	-8.33%
O=C=NC1CCC(CC2CCC(N=C=O)CC2)CC1 (stereo not given)	3.68%
CSc1c(Cl)c(Cl)c(Cl)c(Cl)c1Cl	4.23%
CCN(CCC#N)c1ccc(N=Nc2c(Cl)cc([N+](=O)[O-])cc2Cl)cc1	-2.07%
CCCCCCCCCCCCOCCOS(=O)(=O)O	-7.24%
CC1=CC(=C(c2ccc(N)cc2)c2ccc(N)cc2)C=CC1=N	-13.4% [at 5.99 µM]
COc1ccc(NC(=O)CC(C)=O)cc1	0.802%
CC(COc1ccc(C(C)(C)C)cc1)OS(=O)OCCCl (stereo not given)	-2.8%
CCCCCCCC/C=C/CCCCCCCC1=NCCN1CCO	3.29%
C=C(C)C(=O)OCC(O)COc1ccc(C(C)(C)c2ccc(OCC(O)COC(=O)C(=C)C)cc2)cc1 (stereo not given)	-9.34%
CC(CN)CCCN (stereo not given)	-6.94%
OC12N=C(c3ccccc3)SC1Cc1cc(Cl)ccc12 (stereo not given)	-19.1%
CCCCOC(=O)c1ccccc1C(=O)OCC(CC)CCCC (stereo not given)	0.329%
CC(NCCC(c1ccccc1)c1ccccc1)c1ccccc1 (stereo not given)	-3.52% [at 30.3 µM]
CCOc1ccc(NC(C)=O)cc1N	-5.68%
CC1(C)CCC(C)(C)c2cc(C(=O)Nc3ccc(C(=O)O)cc3)ccc21	-17.8%
O=S(=O)(O)c1cc(I)c(O)c2ncccc12	19.4% [at 30.3 µM]
CNCC[C@H](Oc1cccc2ccccc12)c1cccs1	-2.16% [at 30.3 µM]
CC(C)OC(=O)OCOP(=O)(CO[C@H](C)Cn1cnc2c(N)ncnc21)OCOC(=O)OC(C)C	1.04% [at 30.3 µM]
CCC(C)Nc1ccc(NC(C)CC)cc1 (stereo not given)	-3.44%

Source: PubChem BioAssay (Tox21)
